# Experimental data as given in PubChem BioAssay (NCATS).
# Records with an inconclusive call do not appear. Active and inactive are the calls of the source. Unless noted, calls come from the whole dose curve; as a rule, active = well fitted cell-killing curve with a large enough effect; inconclusive = small, poorly fitted or top-dose-only effect, or effect the other way; inactive = no such curve, though single readings can be large or run the other way.
# Assays:
# [1] = Quantitative High-Throughput drug screen in 47 multiple myeloma cell lines against the NCATS MIPE library collection: VP6_DJ cell viability assay (AID 1919867); note: nearly all actives have a fitted effect of over 40% in size; note: potency is the fitted concentration of half-maximal effect
# In short: (§1)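 500 cells/well; MIPE 4.0 drugs pin-transferred; 48 h, 37C, 5% CO2. CellTiter-Glo, 5 min RT, luminescence. Controls: DMSO 100%, media 0%.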
# [2] = Quantitative High-Throughput drug screen in 47 multiple myeloma cell lines against the NCATS MIPE library collection: PCM6_Riken cell viability assay (AID 1919870); note: potency is the fitted concentration of half-maximal effect; nearly all actives have a fitted effect of over 30% in size
# In short: as §1
# [3] = Quantitative High-Throughput drug screen in 47 multiple myeloma cell lines against the NCATS MIPE library collection: RPMI8226_ATCC cell viability assay (AID 1919871); note: nearly all actives have a fitted effect of over 30% in size; note: potency is the fitted concentration of half-maximal effect
# In short: as §1
# [4] = Quantitative High-Throughput drug screen in 47 multiple myeloma cell lines against the NCATS MIPE library collection: KMS11_JCRBsus cell viability assay (AID 1919873); note: nearly all actives have a fitted effect of over 50% in size; note: potency is the fitted concentration of half-maximal effect
# In short: as §1
# [5] = Quantitative High-Throughput drug screen in 47 multiple myeloma cell lines against the NCATS MIPE library collection: KMS28BM_JCRB cell viability assay (AID 1919874); note: nearly all actives have a fitted effect of over 35% in size; note: potency is the fitted concentration of half-maximal effect
# In short: as §1
# [6] = Quantitative High-Throughput drug screen in 47 multiple myeloma cell lines against the NCATS MIPE library collection: PE2_PLB cell viability assay (AID 1919869); note: nearly all actives have a fitted effect of over 35% in size; note: potency is the fitted concentration of half-maximal effect
# In short: as §1
# [7] = Quantitative High-Throughput drug screen in 47 multiple myeloma cell lines against the NCATS MIPE library collection: OPM2_DSMZ cell viability assay (AID 1919872); note: nearly all actives have a fitted effect of over 30% in size; note: potency is the fitted concentration of half-maximal effect
# In short: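 Myeloma cell lines, 500 cells per well, exposed to MIPE 4.0 library compounds for 48 h at 37C, 5% CO2. Viability from ATP by CellTiter-Glo luminescence; normalised to DMSO (100%) and media-only (0%) wells.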
# [8] = qHTS drug screen for cell cycle checkpoint inhibitors in PARPi-resistant BRCA-mutant ovarian cancer cell lines. (AID 1963452; calls by dose curve); settings: PEO1/OlaR viability, CellTiter-Glo luminescence, 96 h, stronger effect = lower value
# In short: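 PEO1, PEO4 and PEO1/OlaR ovarian cancer cells, 600 per well, exposed 96 h at 37C to a dilution series. Viability read by CellTiter-Glo luminescence, normalized to DMSO and empty wells; activity summarized as Z-AUC.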
# [9] = qHTS for identification of novel therapeutic agents for treatment of microphthalmiaassociated transcription factor (MiT) renal cell carcinoma (RCC) (AID 1963991); settings: CellTiter-Glo, 48 h, stronger effect = lower value
# In short: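 Three TFE3-fusion RCC lines (UOK109, UOK124, UOK145), 500 cells/well in complete medium, were treated with MIPE 4.0 compounds for 48 hours at 37 C. Viability was by CellTiter-Glo luminescence, normalized to DMSO (100%) and empty wells (0%); curves fitted over 11 concentrations.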
# [10] = measured here: PEO1 parental Z-AUC
# [11] = TFE3-RCC UOK109 viability, measured here: UOK109 Z-AUC
# [12] = TFE3-RCC viability, measured here: UOK124 Z-AUC
# [13] = TFE3-RCC viability, measured here: UOK145 Z-AUC
SMILES,Potency [1],Potency [2],Potency [3],Potency [4],Potency [5],Potency [6],Potency [7],Z-AUC [8],"Z-AUC [8, 10]",Z-AUC ([8]; measured here: PEO4 Z-AUC),"z-score [9, 11]","z-score [9, 12]","z-score [9, 13]"
COC[C@@H](c1ccc(C(F)(F)F)cc1)N1CCN(C2(C)CCN(C(=O)c3c(C)ncnc3C)CC2)C[C@H]1C,23.5 µM (active),20.9 µM (active),inactive,inactive,inactive,,,,,,,,
COCCOC(=O)C1=C(C)NC2=C(C(=O)CC(c3ccccc3OC)C2)C1c1cccc(O)c1 (configuration not stated),2.96 µM (active),,,5.26 µM (active),,16.6 µM (active),16.6 µM (active),-0.198 (inactive),0.425,0.517,,,
CN(C)Cc1cccc(N=C(c2ccccc2)c2c(O)[nH]c3cc(C(=O)N(C)C)ccc23)c1,13.2 µM (active),10.5 µM (active),10.5 µM (active),,,20.9 µM (active),,-0.969 (inactive),-0.73,-1.01,,,
CC[C@H]1OC(=O)[C@H](C)[C@@H](O[C@H]2C[C@@](C)(OC)[C@@H](O)[C@H](C)O2)[C@H](C)[C@@H](O[C@@H]2O[C@H](C)C[C@H](N(C)C)[C@@H]2O)[C@](C)(O)C[C@@H](C)CN(C)[C@H](C)[C@@H](O)[C@]1(C)O,inactive,,18.7 µM (active),inactive,inactive,inactive,,,,,-4,0.7,0.923
O=C(OCC#CCSc1nnc(-c2cccc3ccccc23)o1)c1cc2ccccc2s1,inactive,,,inactive,3.32 µM (active),inactive,inactive,,,,0.144,0.66,0.162
O=c1cc(-c2cccc3c2Sc2ccccc2S3)oc(N2CCOCC2)c1,14.8 µM (active),14.8 µM (active),,20.9 µM (active),,18.7 µM (active),,1.05 (inactive),1.03,0.875,,,
CC(C)(C)OC(=O)N[C@H]1CCCCCC=C[C@@H]2C[C@@]2(C(=O)NS(=O)(=O)C2CC2)NC(=O)[C@@H]2C[C@@H](OC(=O)N3Cc4cccc(F)c4C3)CN2C1=O,inactive,,inactive,inactive,inactive,inactive,inactive,0.565 (inactive),0.658,1.2,0.6,0.826,2.04
O=C1NC(=O)C(=Cc2ccc3c(c2)OC(F)(F)O3)S1,14.8 µM (active),4.18 µM (active),,inactive,inactive,20.9 µM (active),inactive,,,,,,
O=C(O)[C@H]1O[C@H](Oc2cc3oc(-c4ccccc4)cc(=O)c3c(O)c2O)[C@H](O)[C@@H](O)[C@H]1O,inactive,,4.69 µM (active),,,inactive,,,,,,,
Cc1cccc(Nc2nc(-c3ccncc3)cs2)c1,18.7 µM (active),,,,,23.5 µM (active),10.5 µM (active),0.772 (inactive),0.626,0.437,,,
NS(=O)(=O)c1ccc(NC2=CC(=O)c3ccccc3C2=O)cc1,5.9 µM (active),,inactive,,inactive,14.8 µM (active),inactive,-0.549 (inactive),-0.888,-0.629,,,
O=C(Nc1ccccc1Br)N[C@@H]1CCN(c2ccc(C(F)(F)F)cn2)C1,18.7 µM (active),,,,20.9 µM (active),18.7 µM (active),inactive,-0.871 (inactive),0.714,0.446,,,
O=C1Nc2ccc(Cl)cc2C(C#CC2CC2)(C(F)(F)F)O1 (configuration not stated),16.6 µM (active),23.5 µM (active),,20.9 µM (active),20.9 µM (active),23.5 µM (active),,,,,,,
C=CCc1ccc(O)c(-c2ccc(O)c(CC=C)c2)c1,20.9 µM (active),20.9 µM (active),,,23.5 µM (active),18.7 µM (active),,,,,,,
Nc1ncnc2c1nc(Cl)n2[C@@H]1O[C@H](CO)[C@@H](O)[C@@H]1O,1.32 µM (active),,,20.9 µM (active),13.2 µM (active),0.235 µM (active),,0.764 (inactive),-0.225,-0.377,,,
CC=CC(=O)N(CC)c1ccccc1C,29.6 µM (active),,3.72 µM (active),inactive,inactive,inactive,inactive,,,,1.15,0.231,0.523
CNC1CCC(N(Cc2cccc(-c3ccncc3)c2)C(=O)c2sc3c(F)ccc(F)c3c2Cl)CC1 (configuration not stated),13.2 µM (active),14.8 µM (active),18.7 µM (active),9.35 µM (active),26.4 µM (active),10.5 µM (active),,-0.961 (inactive),-0.582,-1.33,,,
C[C@]12CC[C@@H]3c4ccc(O)cc4C[C@@H](CCCCCCCCCS(=O)CCCC(F)(F)C(F)(F)F)[C@H]3[C@H]1CC[C@H]2O (some centres not stated),inactive,,,2.09 µM (active),,inactive,inactive,-0.724 (inactive),-0.171,-1.07,1.23,0.607,0.767
COc1cc2ncnc(-n3nc(-c4ccccn4)nc3N)c2cc1OC,6.62 µM (active),4.69 µM (active),,inactive,inactive,3.72 µM (active),inactive,-0.168 (inactive),0.627,0.697,,,
